# Assay results published in PubChem BioAssay.
# Calls of active or inactive are those of the source. Unless noted, how the calls were made is not given here.
# How the values were obtained:
# [1] = test system: XIP peptide (Xip251-270) binding; assay: XIP fragment 251-270 binding compounds – biochemical, small-molecule microarray, fluorescence 635/667 nm, 0.1 µg/mL protein, primary screen (AID 1182); settings: fluorescent protein binding, 635 nm, higher = more signal, called active from +8 up or from −8 down
# [2] = test system: XIP peptide (Xip251-270); assay: compounds binding XIP fragment 251-270 – biochemical, small-molecule microarray, fluorescence 635/667 nm, 0.5 µg/mL protein, primary screen (AID 1183); settings: fluorescence 635 nm, higher = more signal
# [3] = blood-stage malaria parasite viability loss – strain 3D7, DAPI fluorescence, 100 nL, primary screen (AID 1184);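 further: parasites grown inside human red blood cells in medium with human serum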; settings: P. falciparum 3D7 growth, 3 d, higher = more signal
# [4] = molecular target: Homeobox protein Hox-A13 (Mus musculus) (UniProt Q62424); assay: disruptors of Hoxa13 oligonucleotide interaction – biochemical, fluorescence polarization, labeled oligonucleotide, primary screen (AID 1185); settings: Hoxa13:DNA binding, 15 min, higher = more signal, called active from +8 up or from −8 down
# [5] = blockers of DNA damage checkpoint Chk1 activation – imaging, HeLa, hydroxyurea, phospho-Chk1 antibody, percent positive cells, primary screen (AID 1186); settings: hydroxyurea-induced phospho-Chk1 immunofluorescence imaging, higher = more signal
# [6] = blockers of DNA damage checkpoint Chk1 activation – imaging, HeLa, hydroxyurea, phospho-Chk1 nuclear intensity, primary screen (AID 1187); settings: hydroxyurea-induced phospho-Chk1 immunofluorescence imaging, higher = more signal
# Sequence of Homeobox protein Hox-A13 (Mus musculus) (Q62424 whole entry, looked up): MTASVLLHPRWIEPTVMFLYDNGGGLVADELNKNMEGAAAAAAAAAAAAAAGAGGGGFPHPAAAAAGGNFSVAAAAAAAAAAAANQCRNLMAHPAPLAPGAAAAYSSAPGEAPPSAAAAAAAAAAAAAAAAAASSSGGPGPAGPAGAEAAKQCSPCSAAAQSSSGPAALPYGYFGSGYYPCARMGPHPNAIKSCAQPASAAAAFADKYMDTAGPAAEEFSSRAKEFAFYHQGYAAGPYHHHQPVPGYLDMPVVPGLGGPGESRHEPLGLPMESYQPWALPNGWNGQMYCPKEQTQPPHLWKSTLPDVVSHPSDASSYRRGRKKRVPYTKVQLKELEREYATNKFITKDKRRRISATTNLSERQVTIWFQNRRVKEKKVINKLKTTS
SMILES,composite z-score [1],composite z-score [2],z-score [3],z-score [4],z-score [5],z-score [6]
Cc1c(NC(=O)/C(C#N)=C/c2cccc([N+](=O)[O-])c2)c(=O)n(-c2ccccc2)n1C,0.92 (inactive),0.695,-0.413,-2.41 (inactive),-0.782 (inactive),-1.15 (inactive)
COCCOC(=O)N1C(=O)[C@@]2(c3cc(C#CC4=CCCCC4)ccc31)[C@H](C(N)=O)[C@H]1C(=O)O[C@H](c3ccccc3)[C@H](c3ccccc3)N1[C@@H]2c1ccc(O)cc1,1.79 (inactive),0.769,0.55,-0.393 (inactive),-0.371 (inactive),-0.552 (inactive)
CCCCCCc1nc(-c2ccc(-c3ccc(Cl)c(Cl)c3)o2)c(C)c2c1[Si](C(C)C)(C(C)C)OC2,-0.376 (inactive),0.148,-2.4,-2.13 (inactive),0.394 (inactive),0.251 (inactive)
CC(=O)n1cc(C(O)C2C=CC3C(=O)NC(=O)C3N2Nc2ccccn2)c2ccccc21 (stereo unspecified),-0.251 (inactive),0.785,0.249,-2.99 (inactive),0.5 (inactive),-0.392 (inactive)
C=C(C)[C@@H]1CC=C(C(O)C2C=CC3C(=O)NC(=O)C3N2Nc2ccc(Cl)cc2Cl)CC1 (stereo partly specified),-0.245 (inactive),0.468,-0.52,-5.46 (inactive),0.463 (inactive),0.154 (inactive)
COc1ccc([Si](C)(C)[C@H]2[C@H](CC(=O)N3CCC[C@H]3CO)O[C@@]3(C(=O)N(Cc4cccc(N5CCOC5=O)c4)c4ccccc43)[C@@H]2C)cc1,0.991 (inactive),0.672,-1.42,-4.71 (inactive),0.835 (inactive),0.936 (inactive)
CCOC(=O)C1=CC[C@H]2C(=O)N(c3ccccc3)C(=O)[C@@H]12,0.571 (inactive),0.903,-0.55,-3.98 (inactive),0.152 (inactive),-0.177 (inactive)
COc1ccc([Si](C)(C)[C@H]2[C@H](CCO)O[C@@]3(C(=O)N(Cc4ccccc4)c4ccc(N5CCCCC5=O)cc43)[C@@H]2C)cc1,0.391 (inactive),0.686,-1.67,-5.2 (inactive),-1.39 (inactive),-0.713 (inactive)
CCCCC(=C=CC[C@H](O)c1cccc(OCCO)c1)C[C@H](O)c1ccccn1,0.0547 (inactive),0.661,-1.78,-4.75 (inactive),-0.949 (inactive),-0.278 (inactive)
NCCCCCNC(=O)[C@H]1C[C@H]2C(=O)N3CCC[C@H]3C(=O)N2[C@H]1c1ccc(O)cc1,0.705 (inactive),0.718,-0.0006,-2.09 (inactive),-0.15 (inactive),-0.265 (inactive)
O=C(O)C1N=C(c2ccc(OCCCO)cc2)N(c2ccccc2)O1 (stereo unspecified),1.77 (inactive),0.852,-0.112,-2.98 (inactive),-0.259 (inactive),-0.229 (inactive)
CO[C@H]1O[C@H](CO)[C@@H](OC(=O)Nc2ccccc2-c2ccccc2)[C@H](OC(=O)Nc2ccccc2-c2ccccc2)[C@@H]1OC(=O)Nc1ccccc1-c1ccccc1,0.979 (inactive),0.801,-2.51,-1.13 (inactive),-0.0022 (inactive),0.119 (inactive)
COc1ccc([Si](C)(C)[C@H]2[C@H](CCn3cc([C@H](O)c4ccccc4)nn3)O[C@@]3(C(=O)N(C)c4ccccc43)[C@@H]2C)cc1,0.014 (inactive),-0.325,-1.52,-6.41 (inactive),-0.179 (inactive),0.36 (inactive)
CN1C(=O)C2C=CC(C(O)c3ccc(F)cc3)N(N(c3ccccc3)c3ccccc3)C2C1=O (stereo unspecified),-0.0116 (inactive),-0.0807,0.988,-3.45 (inactive),1.17 (inactive),0.568 (inactive)
CO[C@H]1O[C@H](CO)[C@@H](OC(=O)Nc2ccc(Br)cc2)[C@@H]2OC(=O)[C@H](Cc3cccc(Br)c3)C/C=C/C[C@@H](Cc3cccc(Br)c3)C(=O)O[C@@H]12,0.406 (inactive),0.467,-1.55,1.51 (inactive),-0.423 (inactive),-0.471 (inactive)
O=C(NC1CC1)[C@@H]1c2ccccc2C(=O)N(C2Cc3ccccc3C2)[C@H]1c1ccc(CO)cc1,0.456 (inactive),0.657,-0.69,-1.14 (inactive),-0.217 (inactive),0.0084 (inactive)
[N-]=[N+]=Nc1ccccc1C[C@@]1(C(=O)N2CCCCC2)N=C(c2ccc(OCCCO)cc2)O[C@@H]1c1ccccc1N=[N+]=[N-],0.973 (inactive),0.0553,-2.42,-4.67 (inactive),-0.425 (inactive),-0.286 (inactive)
CCCNC(=O)[C@@]1(Sc2ccc(C)cc2)CC(=O)N(Cc2ccccc2C(F)(F)F)[C@@H]1c1ccc(CO)cc1I,-0.163 (inactive),0.704,-1.69,-1.3 (inactive),-0.104 (inactive),0.0829 (inactive)
CC(C)N1CC=CC23O[C@@H]4C=CCOC(=O)[C@@H]4[C@H]2C(=O)N(CCCCCO)[C@@H]3C1=O (stereo partly specified),0.334 (inactive),0.729,-0.758,-3.4 (inactive),0.0031 (inactive),-0.0755 (inactive)
C=CCC(OC(C)=O)[C@@H]1[C@@H](N(Cc2ccc(-c3cccc(C(F)(F)F)c3)o2)C(=O)Cc2ccc(OC)cc2)c2cc(OCCCO)ccc2N1C(=O)c1ccc2ccccc2c1 (stereo partly specified),0.397 (inactive),0.0642,-2.16,-2.43 (inactive),0.171 (inactive),0.284 (inactive)
C=CC[C@]12N=C(c3ccc(OCCCO)cc3)O[C@H]1c1ccccc1N(CCS(=O)(=O)c1ccccc1)C2=O,3.59 (inactive),0.708,-1.57,-2.59 (inactive),-0.382 (inactive),-0.315 (inactive)
